# Assay results reported in the supplement of paper PMC4466140.
# Molecular target: AgAbp1
# Experiment: SPOT peptide array binding signal intensity (averaged, normalized) (arbitrary units (background-subtracted, floor 0; scale differs between SH3 domains)); higher = stronger binding of the SH3 domain to the peptide
# Summary of the method: (§1)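 Four yeast species supplied the SH3 domains, which were expressed as GST fusions in E. coli BL21(DE3) and purified on glutathione Sepharose. Incubation with cellulose membranes carrying synthetic 15-mer peptides, cysteines exchanged for serines, ran overnight at 4°C at 10 μg/ml in TBS-based blocking buffer. Binding signal is reported as normalized, background-subtracted spot intensity averaged over replicates, in arbitrary units not shared between domains.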
row,Binder,SPOT peptide array binding signal intensity
1,HRRRRVFSIPSLKSI,65.5

# Molecular target: AgBbc1
# Experiment: as above
# Summary of the method: as §1
row,Binder,SPOT peptide array binding signal intensity
1,HRRRRVFSIPSLKSI,88.2

# Molecular target: AgBem1-D1
# Experiment: as above
# Summary of the method: as §1
row,Binder,SPOT peptide array binding signal intensity
1,HRRRRVFSIPSLKSI,426

# Molecular target: AgBzz1-D1
# Experiment: as above
# Summary of the method: as §1
row,Binder,SPOT peptide array binding signal intensity
1,HRRRRVFSIPSLKSI,45

# Molecular target: AgBzz1-D2
# Experiment: as above
# Summary of the method: as §1
row,Binder,SPOT peptide array binding signal intensity
1,HRRRRVFSIPSLKSI,28.5

# Molecular target: AgCyk3
# Experiment: as above
# Summary of the method: as §1
row,Binder,SPOT peptide array binding signal intensity
1,HRRRRVFSIPSLKSI,18

# Molecular target: AgFus1
# Experiment: as above
# Summary of the method: as §1
row,Binder,SPOT peptide array binding signal intensity
1,HRRRRVFSIPSLKSI,1100

# Molecular target: AgHof1
# Experiment: as above
# Summary of the method: as §1
row,Binder,SPOT peptide array binding signal intensity
1,HRRRRVFSIPSLKSI,117

# Molecular target: AgHse1
# Experiment: as above
# Summary of the method: as §1
row,Binder,SPOT peptide array binding signal intensity
1,HRRRRVFSIPSLKSI,2250

# Molecular target: AgLsb1
# Experiment: as above
# Summary of the method: as §1
row,Binder,SPOT peptide array binding signal intensity
1,HRRRRVFSIPSLKSI,51.2

# Molecular target: AgLsb4
# Experiment: as above
# Summary of the method: as §1
row,Binder,SPOT peptide array binding signal intensity
1,HRRRRVFSIPSLKSI,264

# Molecular target: AgMyo5
# Experiment: as above
# Summary of the method: as §1
row,Binder,SPOT peptide array binding signal intensity
1,HRRRRVFSIPSLKSI,6

# Molecular target: AgNbp2
# Experiment: as above
# Summary of the method: as §1
row,Binder,SPOT peptide array binding signal intensity
1,HRRRRVFSIPSLKSI,470

# Molecular target: AgRvs167
# Experiment: as above
# Summary of the method: as §1
row,Binder,SPOT peptide array binding signal intensity
1,HRRRRVFSIPSLKSI,15.8

# Molecular target: AgSho1
# Experiment: as above
# Summary of the method: as §1
row,Binder,SPOT peptide array binding signal intensity
1,HRRRRVFSIPSLKSI,168

# Molecular target: AgSla1-D1-D2
# Experiment: as above
# Summary of the method: as §1
row,Binder,SPOT peptide array binding signal intensity
1,HRRRRVFSIPSLKSI,776

# Molecular target: AgSla1-D3
# Experiment: as above
# Summary of the method: as §1
row,Binder,SPOT peptide array binding signal intensity
1,HRRRRVFSIPSLKSI,11

# Molecular target: CaAbp1-D1
# Experiment: as above
# Summary of the method: as §1
row,Binder,SPOT peptide array binding signal intensity
1,HRRRRVFSIPSLKSI,703

# Molecular target: CaAbp1-D2
# Experiment: as above
# Summary of the method: as §1
row,Binder,SPOT peptide array binding signal intensity
1,HRRRRVFSIPSLKSI,734

# Molecular target: CaBbc1
# Experiment: as above
# Summary of the method: as §1
row,Binder,SPOT peptide array binding signal intensity
1,HRRRRVFSIPSLKSI,198

# Molecular target: CaBem1-D1
# Experiment: as above
# Summary of the method: as §1
row,Binder,SPOT peptide array binding signal intensity
1,HRRRRVFSIPSLKSI,100

# Molecular target: CaBzz1-D1
# Experiment: as above
# Summary of the method: as §1
row,Binder,SPOT peptide array binding signal intensity
1,HRRRRVFSIPSLKSI,60

# Molecular target: CaBzz1-D2
# Experiment: as above
# Summary of the method: as §1
row,Binder,SPOT peptide array binding signal intensity
1,HRRRRVFSIPSLKSI,69

# Molecular target: CaCyk3
# Experiment: as above
# Summary of the method: as §1
row,Binder,SPOT peptide array binding signal intensity
1,HRRRRVFSIPSLKSI,75

# Molecular target: CaFus1
# Experiment: as above
# Summary of the method: as §1
row,Binder,SPOT peptide array binding signal intensity
1,HRRRRVFSIPSLKSI,1310

# Molecular target: CaHof1
# Experiment: as above
# Summary of the method: as §1
row,Binder,SPOT peptide array binding signal intensity
1,HRRRRVFSIPSLKSI,0.5

# Molecular target: CaHse1
# Experiment: as above
# Summary of the method: as §1
row,Binder,SPOT peptide array binding signal intensity
1,HRRRRVFSIPSLKSI,232

# Molecular target: CaLsb1
# Experiment: as above
# Summary of the method: as §1
row,Binder,SPOT peptide array binding signal intensity
1,HRRRRVFSIPSLKSI,2.5

# Molecular target: CaLsb4
# Experiment: as above
# Summary of the method: as §1
row,Binder,SPOT peptide array binding signal intensity
1,HRRRRVFSIPSLKSI,196

# Molecular target: CaMyo5
# Experiment: as above
# Summary of the method: as §1
row,Binder,SPOT peptide array binding signal intensity
1,HRRRRVFSIPSLKSI,3.5

# Molecular target: CaNbp2
# Experiment: as above
# Summary of the method: as §1
row,Binder,SPOT peptide array binding signal intensity
1,HRRRRVFSIPSLKSI,887

# Molecular target: CaRvs167
# Experiment: as above
# Summary of the method: as §1
row,Binder,SPOT peptide array binding signal intensity
1,HRRRRVFSIPSLKSI,103

# Molecular target: CaRvs167-3
# Experiment: as above
# Summary of the method: as §1
row,Binder,SPOT peptide array binding signal intensity
1,HRRRRVFSIPSLKSI,319

# Molecular target: CaSho1
# Experiment: as above
# Summary of the method: as §1
row,Binder,SPOT peptide array binding signal intensity
1,HRRRRVFSIPSLKSI,1550

# Molecular target: CaSla1-D1-D2
# Experiment: as above
# Summary of the method: as §1
row,Binder,SPOT peptide array binding signal intensity
1,HRRRRVFSIPSLKSI,49

# Molecular target: CaSla1-D3
# Experiment: as above
# Summary of the method: as §1
row,Binder,SPOT peptide array binding signal intensity
1,HRRRRVFSIPSLKSI,29.5

# Molecular target: ScAbp1
# Experiment: as above
# Summary of the method: as §1
row,Binder,SPOT peptide array binding signal intensity
1,HRRRRVFSIPSLKSI,38

# Molecular target: ScBbc1
# Experiment: as above
# Summary of the method: as §1
row,Binder,SPOT peptide array binding signal intensity
1,HRRRRVFSIPSLKSI,43.5

# Molecular target: ScBem1-D1
# Experiment: as above
# Summary of the method: as §1
row,Binder,SPOT peptide array binding signal intensity
1,HRRRRVFSIPSLKSI,76

# Molecular target: ScBzz1-D1
# Experiment: as above
# Summary of the method: as §1
row,Binder,SPOT peptide array binding signal intensity
1,HRRRRVFSIPSLKSI,21

# Molecular target: ScBzz1-D2
# Experiment: as above
# Summary of the method: as §1
row,Binder,SPOT peptide array binding signal intensity
1,HRRRRVFSIPSLKSI,51

# Molecular target: ScCyk3
# Experiment: as above
# Summary of the method: as §1
row,Binder,SPOT peptide array binding signal intensity
1,HRRRRVFSIPSLKSI,238

# Molecular target: ScFus1
# Experiment: as above
# Summary of the method: as §1
row,Binder,SPOT peptide array binding signal intensity
1,HRRRRVFSIPSLKSI,1620

# Molecular target: ScHof1
# Experiment: as above
# Summary of the method: as §1
row,Binder,SPOT peptide array binding signal intensity
1,HRRRRVFSIPSLKSI,3

# Molecular target: ScHse1
# Experiment: as above
# Summary of the method: as §1
row,Binder,SPOT peptide array binding signal intensity
1,HRRRRVFSIPSLKSI,2170

# Molecular target: ScLsb1
# Experiment: as above
# Summary of the method: as §1
row,Binder,SPOT peptide array binding signal intensity
1,HRRRRVFSIPSLKSI,48.8

# Molecular target: ScLsb2
# Experiment: as above
# Summary of the method: as §1
row,Binder,SPOT peptide array binding signal intensity
1,HRRRRVFSIPSLKSI,12.5

# Molecular target: ScLsb3
# Experiment: as above
# Summary of the method: as §1
row,Binder,SPOT peptide array binding signal intensity
1,HRRRRVFSIPSLKSI,780

# Molecular target: ScLsb4
# Experiment: as above
# Summary of the method: as §1
row,Binder,SPOT peptide array binding signal intensity
1,HRRRRVFSIPSLKSI,44.5

# Molecular target: ScMyo3
# Experiment: as above
# Summary of the method: as §1
row,Binder,SPOT peptide array binding signal intensity
1,HRRRRVFSIPSLKSI,9.75

# Molecular target: ScMyo5
# Experiment: as above
# Summary of the method: as §1
row,Binder,SPOT peptide array binding signal intensity
1,HRRRRVFSIPSLKSI,8

# Molecular target: ScNbp2
# Experiment: as above
# Summary of the method: as §1
row,Binder,SPOT peptide array binding signal intensity
1,HRRRRVFSIPSLKSI,841

# Molecular target: ScPex13
# Experiment: as above
# Summary of the method: as §1
row,Binder,SPOT peptide array binding signal intensity
1,HRRRRVFSIPSLKSI,≤ 0

# Molecular target: ScRvs167
# Experiment: as above
# Summary of the method: as §1
row,Binder,SPOT peptide array binding signal intensity
1,HRRRRVFSIPSLKSI,95.5

# Molecular target: ScSho1
# Experiment: as above
# Summary of the method: as §1
row,Binder,SPOT peptide array binding signal intensity
1,HRRRRVFSIPSLKSI,1320

# Molecular target: ScSla1-D1-D2
# Experiment: as above
# Summary of the method: as §1
row,Binder,SPOT peptide array binding signal intensity
1,HRRRRVFSIPSLKSI,321

# Molecular target: ScSla1-D3
# Experiment: as above
# Summary of the method: as §1
row,Binder,SPOT peptide array binding signal intensity
1,HRRRRVFSIPSLKSI,12.8

# Molecular target: SpAbp1-D1
# Experiment: as above
# Summary of the method: as §1
row,Binder,SPOT peptide array binding signal intensity
1,HRRRRVFSIPSLKSI,293

# Molecular target: SpBbc1
# Experiment: as above
# Summary of the method: as §1
row,Binder,SPOT peptide array binding signal intensity
1,HRRRRVFSIPSLKSI,12

# Molecular target: SpBzz1-D1
# Experiment: as above
# Summary of the method: as §1
row,Binder,SPOT peptide array binding signal intensity
1,HRRRRVFSIPSLKSI,122

# Molecular target: SpBzz1-D2
# Experiment: as above
# Summary of the method: as §1
row,Binder,SPOT peptide array binding signal intensity
1,HRRRRVFSIPSLKSI,0.5

# Molecular target: SpCyk3
# Experiment: as above
# Summary of the method: as §1
row,Binder,SPOT peptide array binding signal intensity
1,HRRRRVFSIPSLKSI,6

# Molecular target: SpHof1
# Experiment: as above
# Summary of the method: as §1
row,Binder,SPOT peptide array binding signal intensity
1,HRRRRVFSIPSLKSI,322

# Molecular target: SpHof1-2
# Experiment: as above
# Summary of the method: as §1
row,Binder,SPOT peptide array binding signal intensity
1,HRRRRVFSIPSLKSI,51.2

# Molecular target: SpHof1-3
# Experiment: as above
# Summary of the method: as §1
row,Binder,SPOT peptide array binding signal intensity
1,HRRRRVFSIPSLKSI,622

# Molecular target: SpHse1
# Experiment: as above
# Summary of the method: as §1
row,Binder,SPOT peptide array binding signal intensity
1,HRRRRVFSIPSLKSI,997

# Molecular target: SpLsb1
# Experiment: as above
# Summary of the method: as §1
row,Binder,SPOT peptide array binding signal intensity
1,HRRRRVFSIPSLKSI,11

# Molecular target: SpLsb4
# Experiment: as above
# Summary of the method: as §1
row,Binder,SPOT peptide array binding signal intensity
1,HRRRRVFSIPSLKSI,372

# Molecular target: SpMyo1
# Experiment: as above
# Summary of the method: as §1
row,Binder,SPOT peptide array binding signal intensity
1,HRRRRVFSIPSLKSI,8.25

# Molecular target: SpNbp2
# Experiment: as above
# Summary of the method: as §1
row,Binder,SPOT peptide array binding signal intensity
1,HRRRRVFSIPSLKSI,1660

# Molecular target: SpPex13
# Experiment: as above
# Summary of the method: as §1
row,Binder,SPOT peptide array binding signal intensity
1,HRRRRVFSIPSLKSI,21

# Molecular target: SpRvs167
# Experiment: as above
# Summary of the method: as §1
row,Binder,SPOT peptide array binding signal intensity
1,HRRRRVFSIPSLKSI,55.8

# Molecular target: SpSla1-D1-D2
# Experiment: as above
# Summary of the method: as §1
row,Binder,SPOT peptide array binding signal intensity
1,HRRRRVFSIPSLKSI,≤ 0

# Molecular target: SpSla1-D3
# Experiment: as above
# Summary of the method: as §1
row,Binder,SPOT peptide array binding signal intensity
1,HRRRRVFSIPSLKSI,30
